From PubChem BioAssay
In the library only some 4.6% were active in any assay of this set; here they are far more common.
D1 antagonist: antagonists of human D1 dopamine receptor | HEK293 TREx D1 cells, calcium flux, dopamine EC80; hits give low values | activity change, negative = inhibition, % at 10 µM | 360,000 compounds, 3.2% hits; in the data active means activity change below about -30%; further: on the % scale 0 is the no-effect control and ±100 the full control effect
Target sequence (P21728 whole entry, looked up): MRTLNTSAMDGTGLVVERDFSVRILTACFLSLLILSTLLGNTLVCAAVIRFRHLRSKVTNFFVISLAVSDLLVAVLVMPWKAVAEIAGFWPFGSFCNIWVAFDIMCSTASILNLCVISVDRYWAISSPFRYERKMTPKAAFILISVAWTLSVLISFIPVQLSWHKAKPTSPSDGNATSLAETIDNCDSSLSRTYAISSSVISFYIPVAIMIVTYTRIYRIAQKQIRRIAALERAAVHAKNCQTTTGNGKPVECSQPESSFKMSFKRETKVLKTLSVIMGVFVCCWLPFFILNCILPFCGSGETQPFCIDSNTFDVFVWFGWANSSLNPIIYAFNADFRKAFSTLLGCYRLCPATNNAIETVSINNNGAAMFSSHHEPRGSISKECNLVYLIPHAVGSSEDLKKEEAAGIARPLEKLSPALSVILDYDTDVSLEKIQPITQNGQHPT
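Inducible Hek293 Trex D1 cells (tetracycline, overnight, 30 C). Calcium dye 30–90 min RT. Antagonist mode: EC80 dopamine added after 180 s compound read.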
D1 potentiator: enhances dopamine response at the human D1 receptor. potentiation, % at 10 µM. HEK293 TREx D1 cells, calcium flux, dopamine EC20 potentiation. P21728. 360,000 compounds, 0.036% hits. AID 504651; in the data active means potentiation above about 30%; further: 0% is about no effect
D1 agonist: human D1 receptor agonism. P21728. HEK293 T-REx D1 cells, calcium flux, agonist mode. activation, % at 2 µM. 360,000 compounds, 1% hits; further: 0% is about no effect
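Inducible HEK293 T-REx D1 cells, force-coupled to calcium signalling, were plated at 4000 cells/well with tetracycline and held overnight at 30 C. After no-wash calcium dye loading, compound-evoked calcium rise over 180 s flagged agonists.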
TRHR enhancer: TRH receptor (human) allosteric enhancement. AID 493056. P34981. enhancement, % at 2 µM. 360,000 compounds, 0.66% hits. TRHR cells, fluo-8 calcium fluorescence, EC20 TRH enhancement; in the data active means enhancement above about 30%; further: 0% is about no effect
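TRHR-expressing cells loaded with fluo-8 calcium dye were read kinetically (ex 480/em 530) during compound addition, then stimulated with an EC20 of TRH (10 nM final). Enhancement of the Gq-mediated intracellular calcium response was scored.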
TRHR agonist: TRH receptor (human) agonism; activation, % at 2 µM; TRHR cells, calcium flux fluo-8, FDSS agonist mode; 360,000 compounds, 0.18% hits; AID 493084; further: 0% is about no effect
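TRHR-expressing cells, plated overnight in medium with 10% serum, were loaded with fluo-8 calcium dye at room temperature. After a 10 s baseline, library compound was pin-added and calcium release was recorded kinetically (ex 480/em 530) as agonist response.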
Numbers without * were called inactive; nt = no result shown; ! = not active in a repeat. Unless noted, no stated cut-off is given here; in the data, active means activation above about 30%; inactive means the rest.

SMILES | D1 antagonist | D1 potentiator | D1 agonist | TRHR enhancer | TRHR agonist
COc1cccc(-n2nnc(-c3nc(-c4ccccc4F)no3)c2C)c1 | -12 | -3 | 12 | 1 | 1
COCCNC(=O)CCC(=O)N1Cc2cccc(OC)c2Oc2ncccc21 | -8 | -3 | 5 | -8 | -2
COc1ccc(C(=O)COC(=O)Cn2c(C)csc2=O)c(OC)c1 | -33* | -2 | 11 | 10 | 0
CC(C)c1nn2c(=O)cc(COC(=O)c3ccc(NC(=O)C4CCCCC4)cc3)nc2s1 | -1 | 0 | -2 | -3 | 0
COc1nc(C)ccc1-c1noc(-c2ccccn2)n1 | -9 | -6 | -2 | 0 | 0
Cc1ccc2nc(Cc3ccc(N)cc3)oc2c1 | -31* | -12 | 1 | 2 | 0
Cc1nn(C)c(=O)c(N)c1-c1cc(-c2ccc(Cl)c(Cl)c2)n[nH]1 | -47* | -4 | 8 | -2 | 0
NC(=O)N/N=C/c1coc2ccc3ccccc3c2c1=O | -71* | -11 | 1 | -3 | 0
O=C(CN1C(=O)S/C(=C\C=C\c2ccccc2)C1=O)N1CCOCC1 | -40* | 8 | 0 | 4 | 1
C1=C(c2ccc(-c3ccccc3)cc2)Nc2ncnn2C1c1ccco1 (stereo unspecified) | 8 | 2 | 61* | 13 | 30*
COc1ccc(N2CCN(C(=O)CCS(=O)(=O)c3cc4c(cc3Cl)NC(=O)CO4)CC2)cc1 | -64* | -1 | -2 | 11 | 0
CC(C)C[C@H](N)c1nnc(S(=O)(=O)Cc2ccc(F)cc2)o1 | -70* | -16 | 10 | -3 | 0
NC(=O)c1c(NC(=O)C2COc3ccccc3O2)sc2c1CCN(Cc1ccccc1)C2 (stereo unspecified) | -25 | -1 | 105* | 1 | 38*
Cc1ccc(NC(=O)Cn2cc(C(=O)C3CC3)c3ccccc32)c(C)c1 | 0 | -3 | -2 | 36*! | 1
OCC1(CCOc2ccccc2)CCN(Cc2ccccc2C(F)(F)F)CC1 | 4 | 0 | 9 | -1 | 1
CCc1ccc2nc(N3CCC(C(=O)NCCC(C)C)CC3)sc2c1 | 9 | 0 | 1 | 0 | 0
Cc1cc(NC(=O)C(C)C)ncc1NC(=O)Cc1ccccc1 | 0 | -1 | 14 | 10 | 1
O=C(Cc1nnc(-c2cc3ccccc3[nH]2)s1)Nc1cc(C(F)(F)F)ccc1Cl | -34*! | 1 | 3 | 16 | 1
CCCCOc1ccc(C(=O)N2CCCC2)cc1 | 15 | -3 | 0 | 1 | -1
O=C(Cc1ccccc1)Nc1cc(-c2nc3cc(Cl)ccc3o2)ccc1Cl | 0 | -4 | -1 | -2 | 0
O=C(CC1N=C2c3ccccc3N=C(SCc3cccc(Cl)c3)N2C1=O)NCCc1ccccc1 (stereo unspecified) | 18 | 8 | 6 | -2 | 0
Clc1cccc(Cl)c1CNc1ccc(N2CCCC2)cc1 | 2 | -2 | -1 | 31* | 1
Cc1ccc(Oc2ccc(Oc3ccc(C)cc3)nn2)cc1 | 1 | 1 | 44* | 12 | -1
COc1cc(/C=C/C(=O)OCC(=O)c2ccc3c(c2)NC(=O)CO3)ccc1OC(F)F | -9 | nt | 5 | 0 | 0
CC1(C(=O)NCc2ccc(Cl)c(Cl)c2)Oc2cccnc2NC1=O (stereo unspecified) | -22 | -6 | 32* | 6 | 6
SMILES | D1 antagonist | D1 potentiator | D1 agonist | TRHR enhancer | TRHR agonist
COc1ccc2cc(CN(C(=O)Nc3ccccc3OC)C3CCCC3)c(=O)[nH]c2c1 | -33* | -7 | 1 | 3 | -1
Cc1cc2c(s1)c1cnn(Cc3cccc(Br)c3)c(=O)c1n2C | -13 | 1 | -1 | 1 | -2
Cc1c(C(=O)N(C)C)sc2c1c(=O)n(-c1ccc(Cl)c(Cl)c1)c(=O)n2CC(=O)C(C)(C)C | 14 | 0 | -1 | 3 | 0
O=C1OC(C(=O)Nc2nccs2)Cc2ccccc21 (stereo unspecified) | -40* | 1 | 1 | -5 | 1
Cn1c(=O)n(C)c2cc(CNCc3ccc(C(=O)O)cc3)ccc21 | 7 | 4 | 3 | 0 | 0
CCOC(=O)c1cc(-c2ccc(OC)c(S(=O)(=O)N3CCN(c4ccccc4)CC3)c2)on1 | -5 | -3 | 3 | 3 | 1
CCSc1nnc2c(n1)OC(CC)N(C(C)=O)c1ccccc1-2 (stereo unspecified) | -1 | -1 | -1 | 7 | -1
